Measured values from article PMC4336329 (PLoS ONE, 2015).
Screen size: about 310,000 compounds; about 14,000 (4.5%) showed an effect of 50% or more. Effects have a minus sign here. The sample holds strong results, similar compounds and a random draw of the others, so the mix is not that of the screen.

Molecular target: human ether-à-go-go-related gene (hERG) potassium channel (human, UniProt Q12809)
Assay: primary screen, population patch clamp on CHO cells stably expressing hERG; higher = less effect of the substance
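Also: peak tail current of the secondary pulse compared with the same well before compound.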

Chain of human ether-à-go-go-related gene (hERG) potassium channel (Q12809 whole entry, looked up): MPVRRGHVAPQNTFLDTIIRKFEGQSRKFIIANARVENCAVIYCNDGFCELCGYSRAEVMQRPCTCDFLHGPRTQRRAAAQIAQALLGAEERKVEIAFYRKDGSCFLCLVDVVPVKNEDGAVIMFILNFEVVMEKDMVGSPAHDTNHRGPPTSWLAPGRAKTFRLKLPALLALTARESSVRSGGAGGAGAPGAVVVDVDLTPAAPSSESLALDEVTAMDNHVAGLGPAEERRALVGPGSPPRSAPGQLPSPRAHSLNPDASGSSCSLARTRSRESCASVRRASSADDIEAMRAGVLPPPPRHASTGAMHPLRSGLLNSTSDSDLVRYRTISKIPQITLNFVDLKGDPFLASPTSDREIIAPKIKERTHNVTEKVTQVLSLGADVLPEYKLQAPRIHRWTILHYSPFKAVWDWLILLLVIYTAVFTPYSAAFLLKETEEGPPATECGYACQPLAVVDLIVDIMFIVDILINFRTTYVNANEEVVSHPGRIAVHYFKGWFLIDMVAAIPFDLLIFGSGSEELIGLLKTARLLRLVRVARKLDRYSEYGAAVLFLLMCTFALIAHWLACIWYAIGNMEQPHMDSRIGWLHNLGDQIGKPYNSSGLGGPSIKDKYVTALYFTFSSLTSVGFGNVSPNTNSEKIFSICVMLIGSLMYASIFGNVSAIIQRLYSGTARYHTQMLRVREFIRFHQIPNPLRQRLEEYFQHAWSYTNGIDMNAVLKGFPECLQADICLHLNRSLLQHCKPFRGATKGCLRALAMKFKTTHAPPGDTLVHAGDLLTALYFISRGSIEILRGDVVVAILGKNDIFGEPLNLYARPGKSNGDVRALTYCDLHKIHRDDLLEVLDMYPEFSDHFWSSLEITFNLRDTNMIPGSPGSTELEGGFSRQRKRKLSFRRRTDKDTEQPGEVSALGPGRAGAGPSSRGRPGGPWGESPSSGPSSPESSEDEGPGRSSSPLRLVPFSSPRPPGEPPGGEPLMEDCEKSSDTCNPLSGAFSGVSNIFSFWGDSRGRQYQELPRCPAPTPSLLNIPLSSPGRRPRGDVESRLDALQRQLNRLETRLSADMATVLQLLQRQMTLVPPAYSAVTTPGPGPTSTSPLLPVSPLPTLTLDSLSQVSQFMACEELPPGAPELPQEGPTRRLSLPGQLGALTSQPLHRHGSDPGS

Compared with `Cc1c(C(=O)N/N=C/c2ccc(N3CCOCC3)cc2)nc2ccccn12`, `O=C(Cc1ccc(Cl)cc1)Nc1ccccc1N1CCOCC1` is higher in “hERG current change (%, negative = inhibition) at 10uM” value: -1.87% for the first, 5.94% for the second.

First: C=CCN(CC=C)C(=O)C(=O)c1ccn(-c2c(C)csc2C(=O)OC)c1
Second: CCN(CC)C(=O)C(=O)c1ccn(-c2c(C)csc2C(=O)OC)c1
The “hERG current change (%, negative = inhibition) at 10uM” value of the first is lower: -70.3% for the first, -9.5% for the second.

Going from `COC(=O)c1scc(C)c1-n1ccc(C(=O)C(=O)N(C)C)c1` to `COC(=O)CCCC(=O)N(C)CC1CCCN(CCc2ccccc2C)C1` (stereo not drawn), the “hERG current change (%, negative = inhibition) at 10uM” value falls from 5.31% to -53.6%.

Compared with `NC(=O)C1CCCN(C(=O)c2ccc(Cl)cc2)C1` (stereo not drawn), `O=C(Nc1ccc(N2CCOCC2)nc1)c1ccc(Cl)cc1` is lower in “hERG current change (%, negative = inhibition) at 10uM” value: 6.59% for the first, -11.5% for the second.

Compared with `O=C(Nc1ccccc1)c1cc(-n2cnnc2)ccc1Cl`, `CCC(CC)C(=O)Nc1cccc(/C(C)=N/NC(=O)c2ccccc2Cl)c1` is lower in “hERG current change (%, negative = inhibition) at 10uM” value: 9.46% for the first, 6.73% for the second.

Going from `O=C(Nc1ccc(N2CCOCC2)nc1)c1ccc(C(F)(F)F)cc1` to `CN1CCN(c2ccc(NC(=O)c3ccc(C(F)(F)F)cc3)cn2)CC1`, the “hERG current change (%, negative = inhibition) at 10uM” value falls from 16.6% to -73.2%.

Compared with `CN(C)S(=O)(=O)c1ccc(C(=O)Nc2ccc3c(c2)CCC3)cc1`, `CN(C)S(=O)(=O)c1cccc(C(=O)Nc2ccc3c(c2)CCC3)c1` is higher in “hERG current change (%, negative = inhibition) at 10uM” value: -52% for the first, -21.9% for the second.

Compared with `Cc1ccc(C(=O)Nc2ccc3c(c2)CCC3)cc1`, `CN1CCc2ccc(NC(=O)c3ccc(C(F)(F)F)cc3)cc2C1` is lower in “hERG current change (%, negative = inhibition) at 10uM” value: 14.7% for the first, -53.8% for the second.

First: CN1CCN(c2ccc(NC(=O)c3ccc(Cl)cc3)cn2)CC1
Second: Cc1ccccc1C(=O)Nc1ccc(N2CCN(C)CC2)nc1
The “hERG current change (%, negative = inhibition) at 10uM” value of the first is lower: -53.1% for the first, -1.6% for the second.

First: CN(C)S(=O)(=O)N1CCc2ccc(NC(=O)c3ccc(C(F)(F)F)cc3)cc2C1
Second: COCC(=O)N1CCc2ccc(NC(=O)c3ccc(C(F)(F)F)cc3)cc2C1
The “hERG current change (%, negative = inhibition) at 10uM” value of the first is higher: 25.4% for the first, -38.3% for the second.

Compared with `CC(=O)Nc1ccc(N2CCN(c3ccc(C(F)(F)F)cn3)CC2)nc1`, `CN1CCN(c2ccccc2NC(=O)Cc2ccc(Cl)cc2)CC1` is lower in “hERG current change (%, negative = inhibition) at 10uM” value: -3.49% for the first, -73.4% for the second.

Going from `Cn1c(=O)c2c([nH]c(=S)n2Cc2ccc(Cl)cc2)n(C)c1=O` to `CCC(=O)N1CCN(c2ccc(Cl)cc2NC(=O)Cc2ccc(Cl)cc2)CC1`, the “hERG current change (%, negative = inhibition) at 10uM” value falls from 17% to -54.5%.

Going from `Cc1ccsc1C(=O)N1CCN(c2ncccn2)CC1` to `CCCC(=O)Nc1ccccc1N1CCN(C(=O)C(C)C)CC1`, the “hERG current change (%, negative = inhibition) at 10uM” value rises from 7.76% to 11.4%.

Compared with `COc1ccc(-c2nnn(CC(=O)N(C3CCCCC3)C(C)C(=O)NC3CCCC3)n2)cc1OC` (stereo not drawn), `COc1ccc(N(C(=O)c2snc(C(N)=O)c2N)C(C(=O)NC2CCCC2)c2cccs2)cc1OC` (stereo not drawn) is higher in “hERG current change (%, negative = inhibition) at 10uM” value: -22.1% for the first, -1.74% for the second.

Compared with `COc1cccc(/C=N/NC(=O)CC2C(=O)NN=C2C)c1OC` (stereo not drawn), `CCOC(=O)CN1C(=O)C(C)(C)Oc2ccc(C(=O)Nc3ccccc3OC)cc21` is lower in “hERG current change (%, negative = inhibition) at 10uM” value: 2.5% for the first, -6.76% for the second.

First: O=C(NCCN1C(=O)S/C(=C\c2cccnc2)C1=O)c1ccc([N+](=O)[O-])s1
Second: O=C(N/N=C1\CCS(=O)(=O)c2ccc(F)cc21)c1ccc([N+](=O)[O-])cc1
The “hERG current change (%, negative = inhibition) at 10uM” value of the first is higher: 5.15% for the first, -19.6% for the second.

Compared with `C/C(CC(=O)N1CCCC1)=N\NC(=O)c1cc2ccccc2cc1O`, `Cc1cc(C)nc(N2CCC(C(=O)NNC(=O)Cc3ccccc3)CC2)n1` is higher in “hERG current change (%, negative = inhibition) at 10uM” value: 4.98% for the first, 8.85% for the second.

First: O=S(=O)(Nc1cc(S(=O)(=O)N2CCOCC2)ccc1N1CCCC1)c1cccs1
Second: CC(=O)Nc1ccc(S(=O)(=O)N2CCCC2)cc1
The “hERG current change (%, negative = inhibition) at 10uM” value of the first is lower: -4.49% for the first, 12.1% for the second.

Compared with `Cc1cc(-c2nnco2)c(C)n1-c1ccccc1`, `CCC(C)n1c(-c2ccco2)nc2nc3ccccc3nc21` (stereo not drawn) is lower in “hERG current change (%, negative = inhibition) at 10uM” value: -1.71% for the first, -3.86% for the second.

First: COC(=O)C1=C(c2ccc(S(C)(=O)=O)cc2)C[C@@H]2CC[C@H]1N2C(=O)N1CCCCC1
Second: CCOC(=O)C1CCN(S(=O)(=O)c2ccc(OCC(=O)OC)cc2)CC1
The “hERG current change (%, negative = inhibition) at 10uM” value of the first is higher: -1.44% for the first, -9.54% for the second.

First: COC(=O)CCC(=O)N(C)CC1CCCN(CCc2cccc(C(F)(F)F)c2)C1 (stereo not drawn)
Second: CSCCC(=O)N(C)CC1CCCN(CCc2cccc(C(F)(F)F)c2)C1 (stereo not drawn)
The “hERG current change (%, negative = inhibition) at 10uM” value of the first is higher: -61.9% for the first, -74.6% for the second.

First: COc1ccccc1CCN1CCCC(CN(C)C(=O)CCC(=O)N(C)C)C1 (stereo not drawn)
Second: COc1ccccc1CCN1CCCC(CN(C)C(=O)CCC(N)=O)C1 (stereo not drawn)
The “hERG current change (%, negative = inhibition) at 10uM” value of the first is lower: 9.14% for the first, 22.5% for the second.

Going from `CC(=O)NCCC(=O)N(C)CC1CCN(CCc2cccc(C(F)(F)F)c2)CC1` to `CSCCC(=O)N(C)CC1CCN(CCc2cccc(C(F)(F)F)c2)CC1`, the “hERG current change (%, negative = inhibition) at 10uM” value falls from 2.52% to -64.3%.

Going from `CN(CC1CCCN(CCc2cccc(C(F)(F)F)c2)C1)C(=O)c1ccco1` (stereo not drawn) to `CN(CC1CCCN(CCc2cccc(C(F)(F)F)c2)C1)C(=O)c1ccc2nc[nH]c2c1` (stereo not drawn), the “hERG current change (%, negative = inhibition) at 10uM” value rises from -69.2% to -33.1%.

Going from `CCOC(=O)C1CCCCN1Cc1cccc(C(F)(F)F)c1` (stereo not drawn) to `CSCCC(=O)NC1CCCN(CCc2ccccc2)C1` (stereo not drawn), the “hERG current change (%, negative = inhibition) at 10uM” value falls from 6.43% to -38.2%.

Going from `O=C(O)c1ccccc1NS(=O)(=O)c1cccc2nsnc12` to `NC(=O)c1ccsc1NC(=O)CCS(=O)(=O)c1ccccc1`, the “hERG current change (%, negative = inhibition) at 10uM” value falls from 18.3% to 1.27%.

First: Cc1ccc(/C=N/NC(=S)NCCc2ccccc2)s1
Second: Cc1ccccc1NC(=O)C(Cc1ccccc1)n1cccc1 (stereo not drawn)
The “hERG current change (%, negative = inhibition) at 10uM” value of the first is higher: 27.9% for the first, -0.159% for the second.

Going from `Cc1ccc(CNC(=O)CSc2nc3ccsc3c(=O)n2NC(=O)c2ccccc2)cc1` to `O=C(CN(C(=O)c1csnn1)c1cccc2ccccc12)NCc1ccccc1`, the “hERG current change (%, negative = inhibition) at 10uM” value rises from -9.41% to 0.271%.

First: CCOC(=O)N1CCN(C(=O)C(CC(C)C)NS(=O)(=O)c2ccc3c(c2)oc(=O)n3C)CC1 (stereo not drawn)
Second: CCC(=O)Nc1cc(Cl)ccc1N1CCN(C(=O)CC)CC1
The “hERG current change (%, negative = inhibition) at 10uM” value of the first is higher: -12.4% for the first, -24.9% for the second.

Compared with `COc1cc(SC)ccc1C(=O)Nc1ccc(Br)cn1`, `COc1ccc(NC(=O)c2ccccc2[N+](=O)[O-])cc1` is lower in “hERG current change (%, negative = inhibition) at 10uM” value: 14.4% for the first, 9.48% for the second.

First: CC(=O)Nc1ccc(S(=O)(=O)N2CCCN(S(=O)(=O)c3ccc(C)cc3)CC2)cc1
Second: CC(=O)Nc1ccc(S(=O)(=O)N2CCCN(S(=O)(=O)c3ccc(NC(C)=O)cc3)CC2)cc1
The “hERG current change (%, negative = inhibition) at 10uM” value of the first is lower: -72.8% for the first, -0.406% for the second.

Compared with `Cc1ccc(-c2nnc(SCC(=O)Nc3ccc(S(=O)(=O)N4CCCCCC4)cc3)o2)cc1`, `CC(=O)Nc1ccc(S(=O)(=O)N2CCC(c3nnc(-c4ccc(C)cc4)o3)CC2)cc1` is lower in “hERG current change (%, negative = inhibition) at 10uM” value: -7.29% for the first, -51.1% for the second.

Compared with `COc1ccc(-c2nnc(C3CCN(S(=O)(=O)c4ccccc4)CC3)o2)cc1`, `CN1CCN(c2ccccc2NC(=O)c2ccc(-c3ccccc3)cc2)CC1` is higher in “hERG current change (%, negative = inhibition) at 10uM” value: -47.4% for the first, -31.6% for the second.

Going from `COC(=O)NNC(=O)c1ccccc1C` to `Cc1ccccc1NC(=O)Cc1cn(C)c2ccccc12`, the “hERG current change (%, negative = inhibition) at 10uM” value rises from -11.7% to 15.1%.

Going from `Cc1ccc([N+](=O)[O-])cc1S(=O)(=O)Nc1ccccn1` to `CS(=O)(=O)N1CCN(c2ccccc2NC(=O)Cc2ccc(Cl)cc2)CC1`, the “hERG current change (%, negative = inhibition) at 10uM” value falls from 9.5% to -38.4%.

Going from `CCCn1c(-c2cc(OC)c(OC)c(OC)c2)nc2nc3ccccc3nc21` to `CCC(C)n1c(-c2cc(OC)c(OC)c(OC)c2)nc2nc3ccccc3nc21` (stereo not drawn), the “hERG current change (%, negative = inhibition) at 10uM” value falls from -37.5% to -50.9%.

Going from `CCOc1ccc(C2C(C(=O)NC)=C(C)Nc3nc4ccccc4n32)cc1OC` (stereo not drawn) to `CCc1ccccc1NC(=O)Cc1cn(C)c2ccccc12`, the “hERG current change (%, negative = inhibition) at 10uM” value falls from 11.9% to 3.59%.

Going from `CCCSC1=C(C#N)C(c2cccs2)CC(=O)N1` (stereo not drawn) to `CCC(=O)N1CCN(c2ccc(Cl)cc2NC(=O)Cc2ccccc2)CC1`, the “hERG current change (%, negative = inhibition) at 10uM” value falls from 3.24% to -46.3%.

Going from `O=C(COc1ccccc1)Nc1ccccc1N1CCN(c2ccccc2)CC1` to `O=C(Cc1ccccc1)Nc1ccccc1N1CCN(c2ccccc2)CC1`, the “hERG current change (%, negative = inhibition) at 10uM” value rises from 1.02% to 11.9%.

First: CC(C)C(=O)N1CCN(c2ccccc2NC(=O)COc2ccccc2)CC1
Second: CC(C)C(=O)N1CCN(c2ccccc2NC(=S)NC(=O)Cc2ccccc2)CC1
The “hERG current change (%, negative = inhibition) at 10uM” value of the first is lower: -57.6% for the first, -4.92% for the second.

First: CC(=O)N1CCN(c2ccccc2NC(=O)Cc2ccc(Cl)cc2)CC1
Second: CCC(=O)N1CCN(c2ccccc2NC(=O)Cc2ccc(Cl)cc2)CC1
The “hERG current change (%, negative = inhibition) at 10uM” value of the first is higher: -64.8% for the first, -68.6% for the second.

First: CCC(=O)N1CCN(c2ccccc2NC(=O)COc2ccccc2Cl)CC1
Second: CCC(=O)N1CCN(c2ccccc2NC(=O)Cc2ccccc2)CC1
The “hERG current change (%, negative = inhibition) at 10uM” value of the first is lower: -42.2% for the first, -29.1% for the second.

Compared with `CC(C)C(=O)N1CCN(c2ccccc2NC(=O)COc2ccc(C3CCCCC3)cc2)CC1`, `CC(C)C(=O)N1CCN(c2ccccc2NC(=O)Cc2ccc(Cl)cc2)CC1` is lower in “hERG current change (%, negative = inhibition) at 10uM” value: -4.96% for the first, -69.7% for the second.

Compared with `CC(=O)N1CCN(c2ccccc2NC(=O)COc2ccc(Cl)cc2Cl)CC1`, `CN1CCN(c2ccccc2NC(=O)Cc2cn(C)c3ccccc23)CC1` is lower in “hERG current change (%, negative = inhibition) at 10uM” value: -22.3% for the first, -59.5% for the second.

Going from `CCN(CC)S(=O)(=O)c1cc(NC(=O)C2CCN(c3ncnc4sc(C)c(C)c34)CC2)ccc1Cl` to `Cc1ccc(-n2nc(C)c3c(C)c(CCC(=O)O)c(C)nc32)cc1`, the “hERG current change (%, negative = inhibition) at 10uM” value falls from 23.3% to 12.6%.

Going from `O=C(Nc1ccccc1)/C(=C\c1ccc(F)cc1)NC(=O)c1ccco1` to `O=c1c(/C=N/O)c(Nc2ccccc2)nc2ccccn12`, the “hERG current change (%, negative = inhibition) at 10uM” value falls from 3.87% to -13.5%.

`CN1CCN(c2ccccc2NC(=O)C(Cc2ccccc2)n2cccc2)CC1` (stereo not drawn) was tested, and the “hERG current change (%, negative = inhibition) at 10uM” value was -65.6%.
